About 83,000 compounds went through this panel and 20% of them were active in at least one assay; those are over-represented in the sample as a whole.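 Single-dose data. Exposure time 48 hours. Values below 10 considered active.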 Unmarked numbers belong to inactive results. Activity calls are given as the source filed them.

Holding throughout (experiment): NCI-60 one-dose screen, 48 h (100 = growth as untreated, 0 = no growth, -100 = all killed)
In one experiment the test system is HCT-15 colon. The settings on record: 10 µM unless noted.
For the next experiment, the system named is HT29 colon. Particulars: 10 µM unless noted.
A further experiment relates to SNB-19 CNS. The settings on record: 10 µM unless noted.
The subject of a further experiment is U251 CNS. Particulars: 10 µM unless noted.
The next experiment deals with PC-3 prostate. The settings on record: 10 µM unless noted.
The subject of another experiment is SK-MEL-5 melanoma. Particulars: 10 µM unless noted.
The test system of a further experiment is UACC-62 melanoma. Particulars: 10 µM unless noted.
The next experiment has as its system LOX IMVI melanoma. The settings on record: 10 µM.
For a further experiment, the system named is SK-MEL-28 melanoma. The settings on record: 10 µM unless noted.
Another experiment concerns SK-MEL-2 melanoma. Particulars: 10 µM unless noted.
Another experiment relates to EKVX NSCLC. The settings on record: 10 µM unless noted.
The test system of another experiment is SN12C renal. Particulars: 10 µM unless noted.
Another experiment concerns UO-31 renal. Particulars: 10 µM unless noted.
The next experiment deals with TK-10 renal. The settings on record: 10 µM unless noted.
For the next experiment, the system named is ACHN renal. The settings on record: 10 µM unless noted.
In the next experiment the test system is CAKI-1 renal. Particulars: 10 µM unless noted.
The test system of a further experiment is A498 renal. Particulars: 10 µM unless noted.
For the next experiment, the system named is CCRF-CEM leukemia. Particulars: 10 µM unless noted.
A further experiment relates to MOLT-4 leukemia. Particulars: 10 µM unless noted.

For the compound `COc1ccc2[nH]c(=O)c(CSc3nccc(-c4ccc(OC)c(OC)c4)n3)cc2c1`, the growth in the experiment on HCT-15 colon is 16.4%; with HT29 colon it was 16.2%; in the experiment on SNB-19 CNS, 21.4%; with U251 CNS, 26%; with PC-3 prostate, 5.92% (active); in the experiment on SK-MEL-5 melanoma, -1.05% (active). The growth is 27.9% in the experiment with UACC-62 melanoma; 24.5% in the experiment with LOX IMVI melanoma; 42.7% in the experiment on SK-MEL-28 melanoma; 44.2% in the experiment with SK-MEL-2 melanoma; 15.7% with EKVX NSCLC; 33.6% in the experiment with SN12C renal. The growth with UO-31 renal is 16.1%; in the experiment on TK-10 renal, 26.4%; in the experiment with ACHN renal it was 24.4%; with CAKI-1 renal, -10.2% (active); with A498 renal, 47.8%; in the experiment on CCRF-CEM leukemia, 31.3%. The growth in the experiment on MOLT-4 leukemia is 7.07% (active).
Turning to `NS(=O)(=O)c1ccc(CCNC(=O)CSc2ccc(-c3ccc(Br)cc3)nn2)cc1`, the growth in the experiment on HCT-15 colon was 97.4%; in the experiment with HT29 colon, 82.6%; with SNB-19 CNS, 61.5%; in the experiment on U251 CNS, 76%; in the experiment on PC-3 prostate it was 74%; with SK-MEL-5 melanoma, 28.4%. The growth in the experiment with UACC-62 melanoma was 66.8%; in the experiment with LOX IMVI melanoma it was 59.8%; with SK-MEL-28 melanoma it was 78.1%; with SK-MEL-2 melanoma it was 56.4%; with EKVX NSCLC, 74.3%; in the experiment with SN12C renal, 80.7%. For the same compound, the growth in the experiment with UO-31 renal was 56.4%; in the experiment with TK-10 renal, 72.2%; in the experiment on ACHN renal it was 59.6%; with CAKI-1 renal, 65.3%; in the experiment on A498 renal, 78.4%; in the experiment with CCRF-CEM leukemia, 54.3%. Also, in the experiment with MOLT-4 leukemia, the growth is 39%.
On to `COc1ccc2c(c1)c(/C=N/Nc1ccc3ccccc3n1)cn2C`, for which the growth in the experiment on HCT-15 colon is -44.8% (active); in the experiment with HT29 colon it was -66.7% (active); in the experiment with SNB-19 CNS it was 71.3%; in the experiment on U251 CNS it was 7.9% (active); in the experiment with PC-3 prostate, 7.27% (active); in the experiment with SK-MEL-5 melanoma, 23%. In addition, the growth was 20.6% in the experiment with UACC-62 melanoma; -97.9% (active) in the experiment with LOX IMVI melanoma; -1.59% (active) in the experiment on SK-MEL-28 melanoma; 81.8% in the experiment with SK-MEL-2 melanoma; 53.1% in the experiment with EKVX NSCLC; -71.7% (active) with SN12C renal. Further, the growth with UO-31 renal was -31.3% (active); in the experiment on TK-10 renal, 43.4%; with ACHN renal, -85.4% (active); in the experiment on CAKI-1 renal, -45.4% (active); in the experiment on A498 renal it was 83.3%; in the experiment with CCRF-CEM leukemia, 10.8%. Besides, the growth in the experiment on MOLT-4 leukemia is -27.4% (active).
Take `CC(=O)c1cccc(NC(=O)CCC(=O)NS(=O)(=O)c2ccc(C)cc2)c1`: the growth in the experiment on HCT-15 colon was 107%; in the experiment with HT29 colon, 106%; in the experiment with SNB-19 CNS it was 98.5%; in the experiment on U251 CNS it was 104%; in the experiment on PC-3 prostate it was 105%; in the experiment on SK-MEL-5 melanoma it was 109%. The growth in the experiment on UACC-62 melanoma is 102%; with LOX IMVI melanoma, 104%; in the experiment on SK-MEL-28 melanoma, 108%; in the experiment on SK-MEL-2 melanoma, 115%; with EKVX NSCLC it was 99.5%; in the experiment on SN12C renal, 111%. Also, the growth with UO-31 renal was 92.5%; with TK-10 renal, 103%; in the experiment with ACHN renal, 105%; with CAKI-1 renal, 101%; in the experiment with A498 renal, 137%; in the experiment on CCRF-CEM leukemia it was 99%. The growth in the experiment on MOLT-4 leukemia was 107%.
`Clc1cccc(N/N=C/c2c[nH]c3ccc(Br)cc23)n1`: the growth in the experiment with HCT-15 colon was 22.3%; with HT29 colon, 23.6%; in the experiment on SNB-19 CNS, 20.5%; with U251 CNS it was 17.1%; in the experiment on PC-3 prostate, 7.77% (active); in the experiment with SK-MEL-5 melanoma, 40.3%. Also, the growth in the experiment on UACC-62 melanoma was 1.6% (active); with LOX IMVI melanoma it was -60.9% (active); in the experiment with SK-MEL-28 melanoma, 49.1%; with SK-MEL-2 melanoma, 27.4%; in the experiment on EKVX NSCLC it was 33.9%; in the experiment on SN12C renal, -1.39% (active). The growth with UO-31 renal is 7.66% (active); in the experiment with TK-10 renal, 63.9%; with ACHN renal, 10.6%; with CAKI-1 renal, 11.7%; in the experiment with A498 renal it was 79.9%; with CCRF-CEM leukemia, -14.8% (active). Further, the growth with MOLT-4 leukemia is -20.1% (active).
As to `COc1ccc(-c2nc3cc(C)ccc3n2CC(=O)N=Nc2c(O)[nH]c3ccc(Br)cc23)cc1`, the growth with HCT-15 colon was -66.1% (active); in the experiment on HT29 colon it was -67.4% (active); in the experiment on SNB-19 CNS it was 29.2%; in the experiment on U251 CNS it was -63.1% (active); in the experiment with PC-3 prostate, 13.9%; in the experiment with SK-MEL-5 melanoma, -45.6% (active). Moreover, the growth with UACC-62 melanoma is -42.8% (active); in the experiment with LOX IMVI melanoma, -81.9% (active); in the experiment on SK-MEL-28 melanoma, -53.8% (active); with SK-MEL-2 melanoma, 61.6%; in the experiment with EKVX NSCLC, -36.5% (active); in the experiment with SN12C renal it was -57.8% (active). Also, the growth in the experiment with UO-31 renal was 53.5%; in the experiment on TK-10 renal, 25.6%; in the experiment on ACHN renal it was 15.5%; with CAKI-1 renal, 54.6%; with A498 renal, 136%; in the experiment on CCRF-CEM leukemia it was 58.8%. For the same compound, the growth in the experiment with MOLT-4 leukemia was 23.3%.
Take `Cn1cc(NC(=O)c2cc(NC(=O)c3ccc(C#Cc4ccccc4)cc3)cn2C)cc1C(=O)NCCCN1CCOCC1`: the growth was -59.4% (active) in the experiment with HCT-15 colon; -71.2% (active) with HT29 colon; 73.3% in the experiment on SNB-19 CNS; -70.1% (active) with U251 CNS; 29.8% in the experiment with PC-3 prostate; -92% (active) in the experiment with SK-MEL-5 melanoma. Also, the growth was -90.9% (active) with UACC-62 melanoma; -100% (active) in the experiment on LOX IMVI melanoma; -91.8% (active) in the experiment with SK-MEL-28 melanoma; 86.2% in the experiment on SK-MEL-2 melanoma; 80.9% in the experiment with EKVX NSCLC; 40% in the experiment with SN12C renal. The growth in the experiment on UO-31 renal is 67.8%; in the experiment on TK-10 renal it was 126%; in the experiment on ACHN renal it was 63.8%; in the experiment with CAKI-1 renal, 56.9%; in the experiment with A498 renal, 114%; in the experiment on CCRF-CEM leukemia, 0.88% (active). Besides, in the experiment on MOLT-4 leukemia, the growth is -19.3% (active).
`CC12CC[C@@H]3[C@]4(C)COC(c5cn[nH]c5-c5ccc(Br)cc5)O[C@@H]4CC[C@@]3(C)[C@@H]1CC(C1=CCOC1=O)O2` (some centres not stated): the growth in the experiment on HCT-15 colon is 42.2%; in the experiment on HT29 colon, 47.6%; in the experiment on SNB-19 CNS, 59.4%; in the experiment on U251 CNS, 53%; in the experiment with PC-3 prostate it was 24.2%; in the experiment on SK-MEL-5 melanoma, 32.4%. Besides, the growth was 41.5% with UACC-62 melanoma; 22.1% in the experiment with LOX IMVI melanoma; 47.1% in the experiment on SK-MEL-28 melanoma; 52.4% with SK-MEL-2 melanoma; 43.2% in the experiment on EKVX NSCLC; 57.5% in the experiment on SN12C renal. Also, the growth is 25.1% in the experiment on UO-31 renal; 54.6% in the experiment on TK-10 renal; 47% in the experiment on ACHN renal; 43.3% in the experiment on CAKI-1 renal; 97.8% in the experiment on A498 renal; 51.4% in the experiment with CCRF-CEM leukemia. In the experiment on MOLT-4 leukemia, the growth is -0.166% (active).
